{"source": "PubChem BioAssay (NCATS)", "note": "Results filed as inconclusive are left out. Values without a mark were called inactive. Activity calls are given as the source filed them. Calls come from the whole dose curve; as a rule, active = well fitted inhibition curve with a large enough effect; inconclusive = small, poorly fitted or top-dose-only effect; inactive = flat fitted curve, though single readings scatter. Potency is the fitted concentration of half-maximal effect.", "data": [{"test_system": "CP211", "assay": "qHTS profiling for inhibitors of Plasmodium falciparum proliferation (AID 504749); note: nearly all actives have a fitted effect of over 60% in size;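 for activity, negative = inhibition: 0% = DMSO vehicle and full inhibition = artemisinin control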", "conditions": "P. falciparum in erythrocytes, SYBR Green DNA, 72 h; series mostly up to 28.7 µM; activity, negative = inhibition: at the top concentration", "how_it_was_run": "(§1)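 Parasite proliferation within erythrocytes, 72 h exposure. Endpoint: SYBR Green I fluorescence after overnight lysis at room temperature. Controls: 0.29 uM artemisinin, DMSO.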", "values": [{"smiles": "C[C@H](N)Cc1ccccc1", "activity, negative = inhibition": "-3.82%"}, {"smiles": "C[C@]12C=CC(=O)C=C1CC[C@@H]1C2CC[C@]2(C)OC(=O)CCC12", "note": "(stereo not given in full)", "activity, negative = inhibition": "-11.4%"}, {"smiles": "OCC(O)[C@H]1O[C@@H]2O[C@H](C(Cl)(Cl)Cl)O[C@@H]2[C@H]1O", "note": "(stereo not given in full)", "activity, negative = inhibition": "-1.85%"}, {"smiles": "CC1(C)[C@@H](C=C(Cl)Cl)[C@@H]1C(=O)OCc1c(F)c(F)cc(F)c1F", "activity, negative = inhibition": "3.91%"}, {"smiles": "CC1(C)S[C@@H]2[C@H](N)C(=O)N2C1C(=O)O", "note": "(stereo not given in full)", "activity, negative = inhibition": "3.82% [at 12.8 µM]"}, {"smiles": "C=C1Nc2ccccc2C(=O)N1c1ccccc1C", "activity, negative = inhibition": "3.42%"}, {"smiles": "CC1OC(O[C@H]2C[C@@H](O)[C@]3(CO)[C@@H]4C(CC[C@]3(O)C2)[C@@]2(O)CC[C@H](C3=CC(=O)OC3)[C@@]2(C)C[C@H]4O)C(O)C(O)C1O", "note": "(stereo not given in full)", "activity, negative = inhibition": "-4.6%"}, {"smiles": "O=[N+]([O-])OC1CO[C@H]2C(O[N+](=O)[O-])COC12", "note": "(stereo not given in full)", "activity, negative = inhibition": "-0.26%"}, {"smiles": "CCOC(=O)/C=C(C)/C=C/CC(C)CCCC(C)C", "note": "(stereo not given)", "activity, negative = inhibition": "2.77%"}, {"smiles": "[S]=[Sb][S][Sb]=[S]", "activity, negative = inhibition": "-2.77%"}, {"smiles": "CN1C2CCC1C(C(=O)O)C(OC(=O)c1ccccc1)C2", "note": "(stereo not given)", "activity, negative = inhibition": "-0.1%"}, {"smiles": "C[C@@H]1CC[C@H]2[C@@H](C)C(=O)O[C@@H]3OC4(C)CC[C@@H]1C32OO4", "note": "(stereo not given in full)", "Potency": "16.9 nM (active)"}, {"smiles": "Cc1ccc2c(c1)[C@@H]1CN(C)CC[C@H]1N2", "activity, negative = inhibition": "-2.14%"}, {"smiles": "Nc1nc(O)c(-c2ccccc2)o1", "activity, negative = inhibition": "-2.29%"}, {"smiles": "C=CC[N+]1(C)CCC23c4c5ccc(O)c4O[C@H]2C(=O)CC[C@@]3(O)C1C5", "note": "(stereo not given in full)", "activity, negative = inhibition": "9.56%"}, {"smiles": "OC[C@@H](O)[C@H]1O[C@@H]2OC(C(Cl)(Cl)Cl)O[C@H]2[C@H]1O", "note": "(stereo not given in full)", "activity, negative = inhibition": "0.44%"}, {"smiles": "CCCCCCC(=O)O[C@H]1CC[C@H]2[C@@H]3CCC4CC(=O)C=C(C)[C@]4(C)[C@H]3CC[C@]12C", "note": "(stereo not given in full)", "activity, negative = inhibition": "1.26%"}, {"smiles": "Cc1cc(C)cc(C(=O)OC2CC3CCC(C2)N3C)c1", "note": "(stereo not given)", "activity, negative = inhibition": "-10%"}, {"smiles": "CCCN1CCCC2Cc3nc(N)ncc3CC21", "note": "(stereo not given)", "activity, negative = inhibition": "-7.47%"}, {"smiles": "COc1ccc2c3c1O[C@H]1[C@@H](O)C=C[C@H]4C(C2)NCCC341", "note": "(stereo not given in full)", "activity, negative = inhibition": "1.51%"}, {"smiles": "CCCCCC(O)C1C(=O)OC(C)C(O)\\C=C/C=C\\C=C/C=C\\C=C(\\C)C(O)C(O)C(O)CC(O)CC(O)CC(O)CC(O)CC1O", "note": "(stereo not given)", "activity, negative = inhibition": "1.7%"}, {"smiles": "CCCCCc1cc(O)c2c(c1)OC(C)(C)C1CC=C(C)CC21", "note": "(stereo not given)", "Potency": "5360 nM (active)"}]}, {"test_system": "CP215", "assay": "qHTS profiling for inhibitors of Plasmodium falciparum proliferation (AID 504749)", "conditions": "P. falciparum in erythrocytes, SYBR Green DNA, 72 h; series mostly up to 28.7 µM; activity, negative = inhibition: at the top concentration", "how_it_was_run": "as §1", "values": [{"smiles": "C[C@H](N)Cc1ccccc1", "activity, negative = inhibition": "-0.0114%"}, {"smiles": "C[C@]12C=CC(=O)C=C1CC[C@@H]1C2CC[C@]2(C)OC(=O)CCC12", "note": "(stereo not given in full)", "activity, negative = inhibition": "7.61%"}, {"smiles": "OCC(O)[C@H]1O[C@@H]2O[C@H](C(Cl)(Cl)Cl)O[C@@H]2[C@H]1O", "note": "(stereo not given in full)", "activity, negative = inhibition": "3.3%"}, {"smiles": "CC1(C)[C@@H](C=C(Cl)Cl)[C@@H]1C(=O)OCc1c(F)c(F)cc(F)c1F", "activity, negative = inhibition": "0.773%"}, {"smiles": "CC1(C)S[C@@H]2[C@H](N)C(=O)N2C1C(=O)O", "note": "(stereo not given in full)", "activity, negative = inhibition": "0.0878% [at 12.8 µM]"}, {"smiles": "C=C1Nc2ccccc2C(=O)N1c1ccccc1C", "activity, negative = inhibition": "-13%"}, {"smiles": "CC1OC(O[C@H]2C[C@@H](O)[C@]3(CO)[C@@H]4C(CC[C@]3(O)C2)[C@@]2(O)CC[C@H](C3=CC(=O)OC3)[C@@]2(C)C[C@H]4O)C(O)C(O)C1O", "note": "(stereo not given in full)", "activity, negative = inhibition": "0.509%"}, {"smiles": "CCOC(=O)/C=C(C)/C=C/CC(C)CCCC(C)C", "note": "(stereo not given)", "activity, negative = inhibition": "-0.707%"}, {"smiles": "[S]=[Sb][S][Sb]=[S]", "activity, negative = inhibition": "2.13%"}, {"smiles": "CN1C2CCC1C(C(=O)O)C(OC(=O)c1ccccc1)C2", "note": "(stereo not given)", "activity, negative = inhibition": "0.582%"}, {"smiles": "C[C@@H]1CC[C@H]2[C@@H](C)C(=O)O[C@@H]3OC4(C)CC[C@@H]1C32OO4", "note": "(stereo not given in full)", "Potency": "13.5 nM (active)"}, {"smiles": "Cc1ccc2c(c1)[C@@H]1CN(C)CC[C@H]1N2", "activity, negative = inhibition": "2.68%"}, {"smiles": "Nc1nc(O)c(-c2ccccc2)o1", "activity, negative = inhibition": "-3.77%"}, {"smiles": "C=CC[N+]1(C)CCC23c4c5ccc(O)c4O[C@H]2C(=O)CC[C@@]3(O)C1C5", "note": "(stereo not given in full)", "activity, negative = inhibition": "4.89%"}, {"smiles": "OC[C@@H](O)[C@H]1O[C@@H]2OC(C(Cl)(Cl)Cl)O[C@H]2[C@H]1O", "note": "(stereo not given in full)", "activity, negative = inhibition": "-2.29%"}, {"smiles": "CCCCCCC(=O)O[C@H]1CC[C@H]2[C@@H]3CCC4CC(=O)C=C(C)[C@]4(C)[C@H]3CC[C@]12C", "note": "(stereo not given in full)", "activity, negative = inhibition": "-0.519%"}, {"smiles": "Cc1cc(C)cc(C(=O)OC2CC3CCC(C2)N3C)c1", "note": "(stereo not given)", "activity, negative = inhibition": "-1.38%"}, {"smiles": "CCCN1CCCC2Cc3nc(N)ncc3CC21", "note": "(stereo not given)", "activity, negative = inhibition": "-9.59%"}, {"smiles": "COc1ccc2c3c1O[C@H]1[C@@H](O)C=C[C@H]4C(C2)NCCC341", "note": "(stereo not given in full)", "activity, negative = inhibition": "-0.103%"}, {"smiles": "CCCCCC(O)C1C(=O)OC(C)C(O)\\C=C/C=C\\C=C/C=C\\C=C(\\C)C(O)C(O)C(O)CC(O)CC(O)CC(O)CC(O)CC1O", "note": "(stereo not given)", "activity, negative = inhibition": "0.473%"}, {"smiles": "CCCCCc1cc(O)c2c(c1)OC(C)(C)C1CC=C(C)CC21", "note": "(stereo not given)", "Potency": "4260 nM (active)"}]}, {"test_system": "CP217", "assay": "qHTS profiling for inhibitors of Plasmodium falciparum proliferation (AID 504749)", "conditions": "P. falciparum in erythrocytes, SYBR Green DNA, 72 h; series mostly up to 28.7 µM; activity, negative = inhibition: at the top concentration", "how_it_was_run": "as §1", "values": [{"smiles": "C[C@H](N)Cc1ccccc1", "activity, negative = inhibition": "5.71%"}, {"smiles": "C[C@]12C=CC(=O)C=C1CC[C@@H]1C2CC[C@]2(C)OC(=O)CCC12", "note": "(stereo not given in full)", "activity, negative = inhibition": "6.23%"}, {"smiles": "OCC(O)[C@H]1O[C@@H]2O[C@H](C(Cl)(Cl)Cl)O[C@@H]2[C@H]1O", "note": "(stereo not given in full)", "activity, negative = inhibition": "2.68%"}, {"smiles": "CC1(C)[C@@H](C=C(Cl)Cl)[C@@H]1C(=O)OCc1c(F)c(F)cc(F)c1F", "activity, negative = inhibition": "1.3%"}, {"smiles": "CC1(C)S[C@@H]2[C@H](N)C(=O)N2C1C(=O)O", "note": "(stereo not given in full)", "activity, negative = inhibition": "-6.46% [at 12.8 µM]"}, {"smiles": "C=C1Nc2ccccc2C(=O)N1c1ccccc1C", "activity, negative = inhibition": "1.01%"}, {"smiles": "CC1OC(O[C@H]2C[C@@H](O)[C@]3(CO)[C@@H]4C(CC[C@]3(O)C2)[C@@]2(O)CC[C@H](C3=CC(=O)OC3)[C@@]2(C)C[C@H]4O)C(O)C(O)C1O", "note": "(stereo not given in full)", "activity, negative = inhibition": "9.02%"}, {"smiles": "O=[N+]([O-])OC1CO[C@H]2C(O[N+](=O)[O-])COC12", "note": "(stereo not given in full)", "activity, negative = inhibition": "6.61%"}, {"smiles": "CCOC(=O)/C=C(C)/C=C/CC(C)CCCC(C)C", "note": "(stereo not given)", "activity, negative = inhibition": "6.35%"}, {"smiles": "[S]=[Sb][S][Sb]=[S]", "activity, negative = inhibition": "-3.18%"}, {"smiles": "CN1C2CCC1C(C(=O)O)C(OC(=O)c1ccccc1)C2", "note": "(stereo not given)", "activity, negative = inhibition": "6.55%"}, {"smiles": "C[C@@H]1CC[C@H]2[C@@H](C)C(=O)O[C@@H]3OC4(C)CC[C@@H]1C32OO4", "note": "(stereo not given in full)", "Potency": "10 nM (active)"}, {"smiles": "Cc1ccc2c(c1)[C@@H]1CN(C)CC[C@H]1N2", "activity, negative = inhibition": "-8.93%"}, {"smiles": "Nc1nc(O)c(-c2ccccc2)o1", "activity, negative = inhibition": "-2.38%"}, {"smiles": "C=CC[N+]1(C)CCC23c4c5ccc(O)c4O[C@H]2C(=O)CC[C@@]3(O)C1C5", "note": "(stereo not given in full)", "activity, negative = inhibition": "2.38%"}, {"smiles": "OC[C@@H](O)[C@H]1O[C@@H]2OC(C(Cl)(Cl)Cl)O[C@H]2[C@H]1O", "note": "(stereo not given in full)", "activity, negative = inhibition": "3.27%"}, {"smiles": "CCCCCCC(=O)O[C@H]1CC[C@H]2[C@@H]3CCC4CC(=O)C=C(C)[C@]4(C)[C@H]3CC[C@]12C", "note": "(stereo not given in full)", "activity, negative = inhibition": "-14.8%"}, {"smiles": "Cc1cc(C)cc(C(=O)OC2CC3CCC(C2)N3C)c1", "note": "(stereo not given)", "activity, negative = inhibition": "-9.61%"}, {"smiles": "CCCN1CCCC2Cc3nc(N)ncc3CC21", "note": "(stereo not given)", "activity, negative = inhibition": "0.844%"}, {"smiles": "COc1ccc2c3c1O[C@H]1[C@@H](O)C=C[C@H]4C(C2)NCCC341", "note": "(stereo not given in full)", "activity, negative = inhibition": "2.55%"}, {"smiles": "CCCCCC(O)C1C(=O)OC(C)C(O)\\C=C/C=C\\C=C/C=C\\C=C(\\C)C(O)C(O)C(O)CC(O)CC(O)CC(O)CC(O)CC1O", "note": "(stereo not given)", "activity, negative = inhibition": "-2.03%"}, {"smiles": "CCCCCc1cc(O)c2c(c1)OC(C)(C)C1CC=C(C)CC21", "note": "(stereo not given)", "Potency": "2240 nM (active)"}]}]}
